In PubChem BioAssay AID652054 (National Center for Advancing Translational Sciences (NCATS), 2013):
Among all 360,000 compounds or so, about 9,100 (2.5%) were called active. Not shown: some 4% with an inconclusive outcome. The sample holds actives, similar compounds and a random draw of the others, so the mix is not that of the screen. Values without a mark were called inactive. No stated cut-off is given here; in the data, active means max response below about -50%; inconclusive means no clear call, values can overlap the other calls; inactive means above that.

molecular target: D(3) dopamine receptor (Homo sapiens) (UniProt P35462); test: qHTS of D3 Dopamine Receptor Antagonist: qHTS; conditions: D3R cells, DiscoveRx beta-arrestin luminescence, antagonist mode; hits give low values
Sequence (P35462 whole entry, looked up): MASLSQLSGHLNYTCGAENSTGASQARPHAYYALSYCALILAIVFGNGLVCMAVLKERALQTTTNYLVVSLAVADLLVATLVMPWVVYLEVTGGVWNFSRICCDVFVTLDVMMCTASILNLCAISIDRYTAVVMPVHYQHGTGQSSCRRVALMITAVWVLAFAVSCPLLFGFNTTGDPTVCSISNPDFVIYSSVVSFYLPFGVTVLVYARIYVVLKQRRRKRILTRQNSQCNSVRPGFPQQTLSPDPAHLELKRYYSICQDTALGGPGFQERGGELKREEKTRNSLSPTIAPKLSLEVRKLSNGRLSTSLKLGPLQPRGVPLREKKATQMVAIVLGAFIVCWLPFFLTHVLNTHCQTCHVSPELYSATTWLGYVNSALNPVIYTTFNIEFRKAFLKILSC
In short: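 Cells plated overnight at 1500 cells/well, then exposed to library compounds with dopamine controls for 90 minutes at 37 degrees C. DiscoveRx reagent added for 30–60 minutes at room temperature; luminescence read, quantitative HTS format.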
On the % scale 0 is the no-effect control and ±100 the full control effect.

| Structure (SMILES) | max response, negative = inhibition |
| --- | --- |
| CCOc1cc(/C=N/Nc2cc(C)nc3ccc(C)cc23)ccc1O | 3.59% |
| Cc1ccc(S(=O)(=O)N2CCC(=O)N([C@H](COCc3ccccc3)C(C)C)CC2)cc1 | 8.56% |
| O=C(NCC1CCN(Cc2ccccc2Cl)CC1)Nc1cccc(Cl)c1 | -29.8% |
| Nc1cc(OC(=O)c2ccccc2Br)nn1S(=O)(=O)c1ccccc1 | -73.2% (active) |
| Cc1ccc(CNS(=O)(=O)CCNC(=O)c2ccccc2)cc1 | 18.2% |
| CC(=O)Nc1ccc(N2C(=O)C3C4CC(=O)C(c5ccccc54)C3C2=O)cc1 (configuration not stated) | -60% (active) |
| N#CCCC(C#N)(c1cccnc1)N1CCOCC1 (configuration not stated) | -3.79% |
| CC1=C(C(=O)N2CCOCC2)CC(CC(=O)NCCN2CCOCC2)C(=O)N1CCC1=CCCCC1 (configuration not stated) | 35.9% |
| CCOCCC(=O)Nc1ccc2c(c1)c(=O)n(C)n2-c1ccc2ccccc2c1 | -26.6% |
| O=C1C2CCCN2C(=O)N1CCCCN1CCN(c2cccc(C(F)(F)F)c2)CC1 (configuration not stated) | -115% (active) |
| CCc1nc2c(OCC(N)=O)cccn2c1N(C)C(=O)c1ccc(OC)cc1 | 0% |
| COc1ccc(N2CCN(C(=O)CNC(=O)c3ccc(Br)o3)CC2)cc1 | 4.35% |
| COC(=O)CCCCC1=CCC2C(=O)C=C(O)C2C1 (configuration not stated) | 0% |
| Cc1cccc2c1-c1sc(C(=O)NCCCN3CCc4ccccc4C3)cc1CO2 | -63.3% (active) |
| O=C(Cc1ccc([N+](=O)[O-])cc1)N/N=C/c1ccco1 | 3% |
| CC1Cc2[nH][nH]c(=O)c2C(C2CCCC2)O1 (configuration not stated) | 0% |
| CCCCOCCCNC(=O)C[C@@H]1C[C@@]2(C(=O)OCC)CCCC=C2N(CCC2=CCCCC2)C1=O | 2.81% |
| O=[N+]([O-])c1ccc(CN2CC(N3CC=CC3)CS2(=O)=O)cc1 (configuration not stated) | 9.3% |
| O=C(CSc1nc2[nH]ncc2c(=O)[nH]1)Nc1ccc(F)cc1 | 2.63% |
| Cn1c(=O)[nH]c(=O)c2c1nc(N1CCN(CCO)CC1)n2CCSc1nc2ccccc2s1 | -66.2% (active) |
| CC1(C(=O)NS(=O)(=O)c2ccc(C#N)cc2)CCN1C(=O)CC1CCCC1 (configuration not stated) | -19% |
| COc1ccc(NC(=O)COC(=O)C2COc3ccccc3O2)cc1 (configuration not stated) | -20.1% |

| Structure (SMILES) | max response, negative = inhibition |
| --- | --- |
| Cc1ccc(CN2CCN(Cc3ccc4ncccc4c3)CC2CCO)cc1 (configuration not stated) | -16% |
| O=NN(CCCl)C(=O)NCCc1cccc[n+]1[O-] | -1.68% |
| Cc1cccc(C)c1NC(=O)CN1CCN(c2ccc(F)cc2)CC1 | -14.3% |
| COc1ccc(OCCCC(=O)Oc2ccc(OC)cc2)cc1 | 12.3% |
| CC(C)(O)C1=C[N+](=O)CC=C1 | -16.9% |
| C/C(=N\NC(=O)c1ccc(C)cc1)C1C(=O)c2ccccc2C1=O | -89.4% (active) |
| CCN(CC)CCOCCOc1ccc(Cl)c2ccccc12 | -29.6% |
| CCOC(=O)c1cnn2c(SC)ncnc12 | -12.7% |
| CC(C)NS(=O)(=O)c1ccc(NC(=O)c2cccnc2)cc1 | 0% |
| O=C(N/N=C/c1cc(Cl)cc([N+](=O)[O-])c1O)C(O)(c1ccccc1)c1ccccc1 | -89.3% (active) |
| CC(C)Oc1cc(F)ccc1-c1cc(C(=O)Nc2ccc(F)cc2)[nH]n1 | -13.9% |
| CSc1ncnc2c1ncn2CCCNCC1CCCCC1 | -105% (active) |
| Cn1c(CCN2CCN(c3ccccn3)CC2)nc2cc(NS(=O)(=O)c3ccc(F)cc3)ccc21 | 0% |
| CCC(C(=O)NCc1ccccc1)n1c(Cc2cc(F)cc(F)c2)nc2ccccc21 (configuration not stated) | 1.57% |
| COC(=O)c1ccc2nc(-c3cccc(Br)c3)c(Cc3ccccc3C(F)(F)F)n2c1 | 0% |
| O=C(C[C@H]1CC[C@H]2[C@@H](COC[C@H](O)CN2C(=O)c2ccccn2)O1)N1CCN(c2ccccc2)CC1 | -25.4% |
| O=C(CO/N=C/c1ccccc1OC(F)F)NC1CCCC1 | 8.59% |
| CC(O)(c1cccc(F)c1)c1nc(-c2ccc3c(c2)OCO3)cs1 (configuration not stated) | -22.4% |
| Cc1ccc(S(=O)(=O)N2CCOCC2)cc1C(=O)Nc1ccccc1N1CCCC1 | 13.7% |
| FC(F)(F)C1CCCN(c2nsc3ccccc23)C1 (configuration not stated) | -81.7% (active) |
| CCN(CC)CCNC(=O)c1ccc(NS(=O)(=O)c2ccc3c(c2)OCCO3)cc1 | 2.66% |
| Cc1ccn2cc(C(=O)NC3CCN(Cc4ccccc4)CC3)nc2c1 | -65.2% (active) |

| Structure (SMILES) | max response, negative = inhibition |
| --- | --- |
| C#CCOCCOCCOCCNc1nc(N2CCN(C(=O)CCCCCCCCCCNC(=O)[C@H]([C@@H](C)CC)n3cc(CCCCN=C(N)N)nn3)CC2)nc(N2CCN(C(=O)CCCCCCCCCCNC(=O)[C@H](CO)n3cc(CCCSC)nn3)CC2)n1 | -60.9% (active) |
| CC(=O)Nc1ccc(CN2CCN(Cc3ccc(F)c(F)c3)C(CCO)C2)cc1 (configuration not stated) | 7.18% |
| CC(C)(C)S(=O)N1Cc2cc(C(=O)NCCCN3CCOCC3)nc(-c3cccc(-c4cc5ccccc5o4)c3)c2[C@H]1CCO (some centres not stated) | 9.3% |
| Cc1cc(Br)ccc1NC(=O)CCCOc1cc(=O)n(C)c2ccccc12 | -20.6% |
| CCCCn1nnnc1C1(C)CCC(=O)N1Cc1ccc(OC)c(OC)c1 (configuration not stated) | 27.1% |
| CCCNC(=O)c1cc(C2CCCCN2S(=O)(=O)c2cn(C)cn2)on1 (configuration not stated) | 0.438% |
| COc1cccc(-c2sc3ccc(OC)cc3c2-c2ccc(OCCN3CCCCC3)cc2)c1 | -12.2% |
| CNc1cncc(-c2cccc(C(=O)N3CCOCC3)c2)n1 | 13.3% |
| C=CCc1cc(C)ccc1OCCCn1ccnc1 | -3.51% |
| Cc1nnc(OCC(=O)NCCC2=CCCCC2)c2ccccc12 | -80.1% (active) |
| COC(=O)[C@]12CCCCC=C1N(Cc1ccccc1)C(=O)[C@H](CC(=O)NCc1ccc(C)o1)C2 | 0.174% |
| OCCc1ccc(NCCc2ccco2)cc1 | 11.1% |
| CCOC(=O)[C@]12CCCC=C1N(Cc1ccc3c(c1)OCO3)C(=O)[C@H](CC(=O)NCc1cccs1)C2 | -6.39% |
| COc1ccc(-c2csc(C(O)c3cccc(Cl)c3)n2)cn1 (configuration not stated) | -24% |
| CC1(C(=O)NS(=O)(=O)c2ccc(Cl)cc2)CCN1C(=O)CC1CCCC1 (configuration not stated) | -16% |
| CC(=O)Nc1ccc(S(=O)(=O)N2CCN(CCCOc3cc(C)ccc3C)CC2)cc1 | 15.6% |
| COc1ccc(-c2cc(-c3ccc(N)cc3)nc(N)c2C#N)cc1OC | 23.8% |
| COc1ccccc1CN(C)c1nnnn1-c1ccccc1 | 6.89% |
| COC(=O)c1cc(NC(=O)Cc2ccccc2[N+](=O)[O-])ccc1Cl | -7.17% |
| O=C(NC1=NCCS1)c1ccc(Cl)s1 | -77% (active) |
| CC(=O)Nc1cccc(OCC(=O)/C=C2\N(C)c3ccccc3C2(C)C)c1 | 12.1% |
| CCc1cccc(OC2OC(CO)C(O)C(O)C2NC(C)=O)c1 (configuration not stated) | -21.8% |

| Structure (SMILES) | max response, negative = inhibition |
| --- | --- |
| C[C@H](NC(=O)[C@@H]1CCCN1C(=O)[C@@H]1CCCN1C(=O)c1ccccc1)c1ccccc1 | -14.2% |
| Brc1ccccc1CN1CCC(Cc2ccccc2)CC1 | -26.3% |
| O=CN1CCN(C2CC(=O)N(c3ccc4c(c3)OCO4)C2=O)CC1 (configuration not stated) | -17.5% |
| Clc1ccc(CN2CCCCCC2)cc1Cl | -62.3% (active) |
| CN(CC(=O)Nc1ccc(Cl)cc1)CC(=O)Nc1cccc2ccccc12 | -3.81% |
| COc1ccc(NC(=O)C2Cc3c(-c4ccc5c(c4)OCO5)ccnc3O2)cn1 (configuration not stated) | -19.8% |
| CC1=C(C(=O)N2CCOCC2)CC(CC(=O)NCc2cccc3ccccc23)C(=O)N1CCC1=CCCCC1 (configuration not stated) | -26.6% |
| CCCCCCN1CCN(C2CN(Cc3cn(CCCCCC)nn3)S(=O)(=O)C2)CC1 (configuration not stated) | -13.3% |
| CN[C@H]1C[C@H]2c3cc(Oc4ccccc4C)ccc3CCN2C(=O)[C@H]1[C@H](C)O | 23.3% |
| COc1cccc(NC(=O)C2(C)CCN2Cc2ccccc2Cl)c1 (configuration not stated) | 9.45% |
| NC(c1ccccc1)c1csc(NC(=O)Nc2cccc(C(F)(F)F)c2)n1 (configuration not stated) | 18.1% |
| Cc1nc2ccccn2c(=O)c1NC(=O)c1ccc(Br)o1 | 0% |
| Cc1cc2c(cc1C)N1C(=O)c3cc4ccccc4cc3NC(=O)C1C(=O)N2 (configuration not stated) | 0% |
| Cc1nc2c(OCc3ccc(Cl)cc3Cl)cccn2c1N(C)CC1CC1 | -58.1% (active) |
| O=C(CSc1nnc2scc(-c3ccc(F)cc3)n12)NCc1ccco1 | 5.75% |
| CCCCCCNC(=O)O[C@H]1CN(C(=O)OC(C)C)N(C(=O)OC(C)C)[C@@H]2CN(S(=O)(=O)c3ccc(C)cc3)C[C@]12O | 1.36% |
| Cc1cccc(C(=O)OCC(=O)Nc2sccc2C(N)=O)c1C | 12.4% |
| O=C(O)c1ccc(NS(=O)(=O)c2cccc3nsnc23)cc1 | -88.2% (active) |
| O=C(COC(=O)CCc1c[nH]c2ccccc12)Nc1cccc(Cl)c1 | -6.82% |
| Cc1c(NC(=O)c2coc(=O)c(Br)c2)c(=O)n(-c2ccccc2)n1C | -83.3% (active) |
| COC(=O)[C@@]12C[C@@H](CC(=O)NCc3cccc(C(F)(F)F)c3)C(=O)N(Cc3ccco3)C1=CCC(C)(C)C2 | -1.5% |
